High-throughput results: PubChem, National Center for Advancing Translational Sciences (NCATS)
Rows were chosen to be rich in hits. Some 15% of all compounds tested hit in one or more screens of this group.
TDP1 cell noCPT – qHTS for Inhibitors of human tyrosyl-DNA phosphodiesterase 1 (TDP1): qHTS in cells in absence of CPT; DT40 Tdp1-/- hTDP1 cells, no CPT, ATP luminescence, 48 h; Potency, µM (titrated, usually from 46.2 µM), without a hit: at the highest dose activity change, negative = growth inhibition, actives largely listed as inhibitors; 15% of 420,000 active; AID 686978, 2013; note: nearly all actives have a fitted effect of over 55% in size
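Luminescent ATP content (CellTiter-Glo) served as the growth readout. Knockout chicken DT40 cells expressing human TDP1 were exposed to compounds without camptothecin for a minimum 48 hr at 37 °C.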
ALOX12 inh – Primary qHTS assay for inhibitors of human arachidonate 12S-lipoxygenase (ALOX12): Round 2. Polyunsaturated fatty acid lipoxygenase ALOX12 (Homo sapiens), P18054. purified 12hLO, xylenol orange hydroperoxide absorbance. 1.1% of 580,000 active. Potency, µM (doses to about 108 µM), without a hit: at the highest dose activity change, negative = inhibition, most hits filed as inhibitors
Target sequence (P18054 whole entry, looked up): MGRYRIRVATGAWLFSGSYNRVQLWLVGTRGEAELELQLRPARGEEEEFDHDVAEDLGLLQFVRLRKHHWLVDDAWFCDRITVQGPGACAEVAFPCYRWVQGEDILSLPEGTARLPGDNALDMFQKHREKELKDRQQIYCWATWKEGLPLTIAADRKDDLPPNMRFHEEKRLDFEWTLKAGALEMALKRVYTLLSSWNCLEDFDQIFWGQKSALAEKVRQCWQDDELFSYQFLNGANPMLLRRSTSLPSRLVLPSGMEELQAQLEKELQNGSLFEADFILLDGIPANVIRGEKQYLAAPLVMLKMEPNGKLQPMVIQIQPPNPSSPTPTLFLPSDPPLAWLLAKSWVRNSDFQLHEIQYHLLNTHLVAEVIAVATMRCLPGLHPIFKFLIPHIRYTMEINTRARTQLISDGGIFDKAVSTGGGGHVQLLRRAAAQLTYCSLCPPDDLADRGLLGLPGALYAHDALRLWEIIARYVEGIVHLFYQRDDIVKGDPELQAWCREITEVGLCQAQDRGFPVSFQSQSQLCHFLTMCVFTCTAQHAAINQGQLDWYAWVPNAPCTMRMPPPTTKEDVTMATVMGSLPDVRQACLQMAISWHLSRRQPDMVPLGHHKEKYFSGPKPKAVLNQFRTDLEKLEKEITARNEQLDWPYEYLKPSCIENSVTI
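Hydroperoxide product was detected by ferrous iron/xylenol orange as the 573 to 405 nm absorbance ratio. Arachidonic acid at 40 uM (final) was turned over for 30 min at room temperature by 150 nM human 12hLO, pH 7.0 Hepes buffer, after 15 min compound preincubation.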
ELG1 DNA repair – qHTS screen for small molecules that inhibit ELG1-dependent DNA repair in human embryonic kidney (HEK293T) cells expressing luciferase-tagged ELG1; HEK293T ELG1-luciferase reporter, luminescence, 16 h; DNA damage induced by 5-fluorouridine; Potency, µM (doses to about 46.1 µM), without a hit: top-dose activity change, negative = inhibition, most hits filed as inhibitors; 2.3% of 330,000 active; note: nearly all actives have a fitted effect of over 55% in size
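5-Fluorouridine DNA damage + compound/DMSO, 2,000 cells/well, 16 h, 37 °C/5% CO2. ONE-Glo, 30 min RT, luminescence. Readout = decrease in reporter signal.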
DT40 TDP1 CPT – qHTS for Inhibitors of human tyrosyl-DNA phosphodiesterase 1 (TDP1): qHTS in cells in presence of CPT. Potency, µM (doses to about 46.2 µM), inactives show top-dose activity change, negative = growth inhibition, most hits filed as inhibitors. 12% of 420,000 active. chicken DT40 Tdp1-/-;hTDP1 cells + 20 nM CPT, ATP luminescence, 48 h; note: nearly all actives have a fitted effect of over 55% in size
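Cell growth measured by CellTiter-Glo luminescence after a minimum 48 h, 37 C compound exposure with 20 nM CPT in Tdp1-knockout DT40 cells stably expressing hTDP1, seeded 400/well; qHTS titration format.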
RORgamma inh – qHTS for inhibitors of ROR gamma transcriptional activity. Drosophila S2 Gal4-RORgamma UAS-luciferase reporter, 20 h. Nuclear receptor ROR-gamma (Mus musculus), P51450. 5.4% of 310,000 active. AID 2551, 2010. Potency, µM (series often up to 53.6 µM), for inactives: top-dose activity change, negative = inhibition, usual class: inhibitors; note: nearly all actives have a fitted effect of over 60% in size
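In this cell-based reporter format, copper sulfate (700 uM final) drives Gal4–ROR gamma fusion expression from a metallothionein promoter in Drosophila Schneider cells; compounds preincubated 1 hr, reporter read after 20 hr at ambient temperature.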
Gal4-VP16 FLuc – VP16 counterscreen qHTS for inhibitors of ROR gamma transcriptional activity; Drosophila S2 Gal4-VP16 UAS-luciferase, luminescence, 20 h; Potency, µM (highest dose often 53.6 µM), without a hit: at the highest dose activity, negative = inhibition, hits mostly inhibitors; 3.5% of 310,000 active;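 note: Gal4-VP16 expression switched on by copper sulfate through the metallothionein promoter; nearly all actives have a fitted effect of over 50% in size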
An asterisk follows results filed as active; ? = inconclusive; / = no result shown; ! = repeats disagree; [ ] = dose if it differs, or a comment. Calls come from the whole dose curve; as a rule, active = well fitted curve in the direction sought with a large enough effect; inconclusive = small, poorly fitted or top-dose-only effect, or another doubt; inactive = no such curve, though single readings can be large; an effect the other way counts as inactive or inconclusive. % is set by controls: 0 for no effect and ±100 for the full control effect; potency is the fitted concentration of half-maximal effect.

SMILES	TDP1 cell noCPT	ALOX12 inh	ELG1 DNA repair	DT40 TDP1 CPT	RORgamma inh	Gal4-VP16 FLuc
COc1cccc(N2CCN(C(=O)c3cc4c(=O)oc5ccc(C)cc5c4s3)CC2)c1	?	-23.5%	/	?	/	/
CCCCCCCN1C/C=C\C(c2ccc(OC)cc2)N(Cc2ccc(F)cc2)C(=O)[C@H]1Cc1ccccc1 (stereo partly drawn)	18.4µM*	/	5.0%	?	-4.2%	-8.9%
CCOC(=O)CSc1nc2cc(OC)c(OC)cc2cc1C#N	17.8µM*	/	/	?	/	/
COC(=O)c1c(N)sc(C(=O)NCCc2ccccc2)c1C	?	-21.4%	?	?	2.51µM*	4.47µM*
Cc1ccc(C)c(NC(=O)CN(C)C(=O)COc2cccc(F)c2)c1	/	-3.3%	/	/	/	/
Cc1ccccc1NC(=O)CSc1nnc(-c2ccccn2)o1	-1.7%	1.6%	0.0%	-10.2%	-0.5%	4.2%
CCOC(=O)Cc1csc(/N=C/c2c(O)n(-c3ccc(C)c(C)c3)c(=O)c3ccccc23)n1	?	10.1%	-7.4%	20.6µM*	?	-12.2%
Cc1ccc(C)c(NC(=O)c2nc3ccccc3nc2Cl)c1	/	-6.1%	/	/	/	/
Cc1cc(C)c2c(c1)[C@]1(C(=O)N2)N2CCC[C@H]2[C@@H](C(=O)c2ccc(F)cc2)[C@]12C(=O)Nc1ccccc12	/	2.0%	/	/	/	/
CCc1ccccc1N(CC)C(=O)C1CCN(c2ncnc3c2nc2n3CCCCC2)CC1	4.11µM*	-2.9%	14.6µM*	8.2µM*	-21.0%	-3.8%
Cc1cccc(/C=C2/Sc3ccc(C(=O)NCCN4CCCC4)cc3NC2=O)c1	23.1µM*	?	0.0%	?	?	-29.2%
Cc1ccc(OCC(=O)Nc2cccc(-c3nc4ccccc4s3)c2)cc1	?	-16.8%	/	?	/	/
COc1ccc2c(c1)c1c(c(=O)n(-c3ccccc3C)c(=O)n1Cc1cccc(C(F)(F)F)c1)n2C	3.66µM*	-11.6%	/	3.66µM*	/	/
CCCOC(=O)c1ccc(NC(=O)/C=C/c2cccs2)cc1	18.4µM*	-7.8%	?	?	?	-2.7%
O=C(NCc1ccc(Cl)cc1)c1cccc(NC(=O)c2ccccc2)c1	?	4.9%	18.4µM*	?	14.6%[10 µM]	4.8%
O=S(=O)(Nc1cc(F)ccc1F)c1cccc2nonc12	12.7%	-12.2%	10.8%	-14.4%	37.2%	-1.1%
CCSc1nc2ccccc2n1CC(=O)OC	3.3%	-25.0%	13.1%	0.1%	-14.3%	-0.8%
CCCC(=O)NC(=S)Nc1cccc(Cl)c1N1CCCC1	?	?	-7.6%	?	1.26µM*	7.08µM*
COc1ccc(Cl)cc1NC(=O)CSc1ccc2nnc(CCNS(=O)(=O)c3ccccc3)n2n1	?	-13.5%	/	18.4µM*	/	/
O=S(=O)(c1c(F)cccc1F)N1CCN(Cc2c(O)ccc3ccccc23)CC1	6.4%	12.6µM*	1.8%	-0.2%	/	/
OCCNc1c2ccccc2nc2ccccc12	10.3µM*	-13.4%	20.6µM*	13µM*	-19.7%	?
O=c1c2cc(Cl)ccc2ncn1CC(O)COc1ccc(Br)cc1 (stereo not drawn)	/	-89.3%	/	/	/	/
COC(=O)[C@@]1(C)CC[C@]2(C)CC[C@]3(C)C(=CC(=O)C4[C@@]5(C)CCC(=O)C(C)(C)C5CC[C@]43C)[C@@H]2C1 (stereo partly drawn)	/	8.2%	/	/	/	/
CCc1ccc(OC(=O)c2ccc(OC)c(I)c2)c(Br)c1	/	15.8%	/	/	/	/
Cc1cccc(C)c1NC(=O)C(c1ccccc1)n1c(=O)c(-c2ccccc2)nc2ccccc21 (stereo not drawn)	16.4µM*	-9.2%	/	?	/	/
SMILES	TDP1 cell noCPT	ALOX12 inh	ELG1 DNA repair	DT40 TDP1 CPT	RORgamma inh	Gal4-VP16 FLuc
CCN1CCc2c(sc(-n3cccc3)c2C(C)NC(=O)Nc2ccc(C(=O)OC)cc2)C1 (stereo not drawn)	18.4µM*	-60.2%	/	18.4µM*	/	/
CCCCN(C)C(=O)c1sc(=O)n(Cc2ccccc2C#N)c1C	?	-4.2%	/	13µM*	/	/
CCN1CCCc2cc(CN(CCN3CCOCC3)C(=S)Nc3ccc(OC)c(OC)c3)ccc21	18.6%	29.7%	9.8%	-2.6%	-1.2%	-1.2%[10 µM]
COc1c(-c2ccc(O)cc2)oc2cc(O)cc(O)c2c1=O	?	-22.0%	?	?	-1.1%	2.5%
COc1cccc(CN2CC[C@H]3COC(=O)N3c3cc(F)ccc3C2)c1	/	-0.6%[176 µM]	/	/	/	/
CCn1c(=O)c2cc(C(=O)N(CCCOC(C)C)Cc3ccco3)sc2c2ccccc21	20.6µM*	-17.3%	/	?	/	/
C[C@H](NC(=O)c1nc[nH]c1C(=O)N[C@H](C)c1ccccc1)C(=O)OC(C)(C)C	?	-6.5%	?	14.6µM*	?	?
O=C1CCN(C(=O)COc2ccc(Cl)cc2Cl)c2ccccc2N1	/	1.3%	/	/	/	/
CC1(C)C(=O)N(c2ccccc2)C1c1ccccc1O (stereo not drawn)	16.4µM*	-69.3%	?	?	-12.5%	2.1%
CC(C)(C)NC(=O)C(c1ccc(-c2ccccc2)cc1)n1c(=O)c(-c2ccco2)nc2ccccc21 (stereo not drawn)	?	39.8µM*	/	?	/	/
Cc1cnc(C(=O)N2CCC(Oc3cccnc3)C2)cn1 (stereo not drawn)	/	13.3%	/	/	/	/
COc1ccc(C2/C=C\CN(S(=O)(=O)c3ccc(C)cc3)[C@H](Cc3ccccc3)C(=O)N2Cc2ccc(F)cc2)cc1 (stereo partly drawn)	?	/	7.7%	?	-44.2%	2.9%
O=C(c1ccco1)N1CCN(C(=O)C(Sc2ccccc2)c2ccccc2)CC1 (stereo not drawn)	?	-19.1%	?	16.4µM*	-2.4%	-13.1%
Cc1oc(-c2cccc(C(F)(F)F)c2)nc1CN1CCOCC1	-19.8%	-10.2%	?	-2.8%	0.794µM*	5.01µM*
